# Entries with a potency or affinity are not part of this list. Unmarked numbers belong to inactive results. Calls of active or inactive are those of the source.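 Rule for the calls: active = compounds lowering HepG2 cell ATP luminescence with a fitted half-maximal concentration at most twice the top tested dose; inconclusive = flat fit with 30 to 70 percent signal loss, or poor fit; inactive = the rest.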
# Assay: liver cell line viability loss – HepG2, luminescence plate reader, powder samples, set 2, cytotoxicity control, dose response (AID 651860)
# Details: CellTiter-Glo ATP luminescence, 48 h; series mostly up to 26 µM; activity change, negative = cytotoxic: at the top concentration
Structure (SMILES),"activity change, negative = cytotoxic",outcome
Cc1ccccc1S(=O)(=O)Nc1cc(C(C(=O)OC(C)C)C(=O)C(F)(F)F)c(O)c2ccccc12 (centres undefined),-6.55%,–
NC(=O)c1ccccc1C(=O)NC[C@@H]1c2ccccc2CCN1C(=O)[C@@H]1CCCC[C@@H]1C(=O)O,-1.73%,–
Cc1cc(C)c(S(=O)(=O)Nc2ncnc3ccccc23)c(C)c1,-15.3%,–
O=C1c2ccccc2C(=O)N1C[C@H]1NCCc2ccccc21,12.9%,–
O=C(O)C1CCCCC1C(=O)N1CCCCC1CN1C(=O)c2ccccc2C1=O (centres undefined),-10.9%,–
O=C(NCCO)c1ccccc1C(=O)NC[C@@H]1c2ccccc2CCN1C(=O)C1CCCCC1C(=O)O (some centres undefined),-4.28%,–
O=C(O)/C=C\C(=O)N1CCc2ccccc2C1CN1C(=O)c2ccccc2C1=O (centres undefined),3.21%,–
O=C(O)[C@@H]1CCCN1C(=O)N1CCc2ccccc2[C@H]1CN1C(=O)c2ccccc2C1=O,-13.9%,–
O=C1c2ccccc2C(=O)N1CC1c2ccccc2CCN1C(=O)Cc1ccccc1 (centres undefined),-3.5% [at 6 µM],–
O=C(O)[C@H]1CCCC[C@H]1C(=O)N1CCc2ccccc2[C@H]1CNS(=O)(=O)c1ccccc1,-11%,–
O=C(NC[C@@H]1c2ccccc2CCN1C(=O)[C@@H]1CCCC[C@@H]1C(=O)O)OCC1c2ccccc2-c2ccccc21,19.7%,–
O=C(O)C1CCCCC1C(=O)N1CCc2ccccc2C1CN1C(=O)c2ccccc2S1(=O)=O (centres undefined),-4.19%,–
O=C(O)[C@H]1CCCC[C@H]1C(=O)N1CCc2ccccc2[C@H]1CNc1nc(Cl)nc2ccccc12,-2.48%,–
COC(=O)CNc1nc(NS(=O)(=O)c2c(C)cc(C)cc2C)c2ccccc2n1,-1.27%,–
O=C(NC[C@@H]1c2ccccc2CCN1C(=O)[C@@H]1CCCC[C@@H]1C(=O)O)c1ccc(CCl)cc1,-0.926%,–
Cc1cc(C)c(S(=O)(=O)Nc2nc(N(C)C)nc3ccccc23)c(C)c1,-10.1%,–
O=C(O)CC(=O)N1CCc2ccccc2C1CN1C(=O)c2ccccc2C1=O (centres undefined),0.313%,–

Structure (SMILES),"activity change, negative = cytotoxic",outcome
O=C1c2ccccc2C(=O)N1C[C@@H]1c2ccccc2CCN1C(=O)OCc1ccccc1,1.85%,–
O=C(Oc1cc(CN2C(=O)c3ccccc3C2=O)c2ccccc2[n+]1[O-])c1cccc(Cl)c1,-8.9%,–
O=C(O)CCC(=O)N1CCc2ccccc2C1CN1C(=O)c2ccccc2C1=O (centres undefined),2.6%,–
O=C(Cc1ccccc1)NC[C@@H]1c2ccccc2CCN1C(=O)[C@@H]1CCCC[C@@H]1C(=O)O,0.039%,–
O=C(O)[C@H]1CCCC[C@H]1C(=O)N1CCc2ccccc2C1 (racemic),-1.55%,–
O=C(O)[C@H]1C2C=CC(C2)[C@H]1C(=O)N1CCc2ccccc2C1CN1C(=O)c2ccccc2C1=O (some centres undefined),-3.78%,–
O=C(O)c1ccccc1C(=O)N1CCc2ccccc2C1CN1C(=O)c2ccccc2C1=O (centres undefined),3.68%,–
O=C(NCCc1ccccc1)c1ccccc1C(=O)NC[C@@H]1c2ccccc2CCN1C(=O)C1CCCCC1C(=O)O (some centres undefined),3.84%,–
CC(C)CNc1nc(NS(=O)(=O)c2ccccc2)c2ccccc2n1,-10.5%,–
O=C(O)[C@H]1CCCC[C@H]1C(=O)N1CCc2ccccc2C1CCN1C(=O)c2ccccc2C1=O (some centres undefined),3.26%,–
O=C(O)[C@H]1CCCC[C@H]1C(=O)N1CCc2ccccc2[C@H]1CNS(=O)(=O)c1ccc([N+](=O)[O-])cc1,-11.1%,–
C[C@@H](NC(=O)C1CCCC[C@H]1C(=O)O)c1ccccc1 (mixture of isomers),0.345%,–
O=C(O)c1ccccc1C(=O)NC[C@@H]1c2ccccc2CCN1C(=O)[C@@H]1CCCC[C@@H]1C(=O)O,1%,–
Cc1cc(C)c(S(=O)(=O)Nc2cc(C(C(=O)OCc3ccccc3)C(=O)OCc3ccccc3)c(O)c3ccccc23)c(C)c1,-14.8%,–
Cc1ccc(S(=O)(=O)NNc2nc(NCC(N)=O)nc3ccccc23)cc1,-9.05% [at 12 µM],–
O=C(O)C1CCCCC1C(=O)N1CCc2ccccc2[C@H]1C(=O)NCCc1ccccc1 (some centres undefined),-10.2%,–
O=C(O)[C@H]1CCCC[C@H]1C(=O)N1CCC2=C(CCCC2)C1CN1C(=O)c2ccccc2C1=O (some centres undefined),–,inactive
